Experimental findings from PubChem BioAssay (Tox21) are described below.

Inconclusive results are not listed. A number with no mark means an inactive call. Calls of active or inactive are those of the source. The call rests on the fitted dose curve.
On the % scale 0 is the no-effect control and ±100 the full control effect; potency means the concentration at half of the fitted maximal effect.

Acetylcholinesterase (Homo sapiens), sequence (P22303 whole entry, looked up): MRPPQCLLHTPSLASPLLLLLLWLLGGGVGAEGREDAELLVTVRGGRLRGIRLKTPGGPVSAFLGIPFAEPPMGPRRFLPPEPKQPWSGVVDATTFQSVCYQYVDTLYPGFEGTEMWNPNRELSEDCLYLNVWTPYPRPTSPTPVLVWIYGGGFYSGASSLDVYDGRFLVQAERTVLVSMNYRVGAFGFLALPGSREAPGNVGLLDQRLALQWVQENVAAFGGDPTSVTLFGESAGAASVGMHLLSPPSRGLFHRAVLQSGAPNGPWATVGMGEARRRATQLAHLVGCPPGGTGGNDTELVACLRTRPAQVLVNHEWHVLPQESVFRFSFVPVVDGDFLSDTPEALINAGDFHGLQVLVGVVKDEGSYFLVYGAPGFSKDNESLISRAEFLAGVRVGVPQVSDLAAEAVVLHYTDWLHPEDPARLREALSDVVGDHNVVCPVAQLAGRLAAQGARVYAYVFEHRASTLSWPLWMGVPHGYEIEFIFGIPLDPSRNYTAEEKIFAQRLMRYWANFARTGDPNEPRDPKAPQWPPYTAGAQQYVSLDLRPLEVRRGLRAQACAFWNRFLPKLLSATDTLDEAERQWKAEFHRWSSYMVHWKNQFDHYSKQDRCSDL

This test concerns the target Acetylcholinesterase (Homo sapiens) (UniProt P22303). As to the kind of experiment: Acetylcholinesterase (AChE) small molecule antagonists: fluorescence cell-based qHTS assay (AID 1347398). Further: nearly all actives have a fitted effect of over 50% in size. To be noted: SH-SY5Y cells; Potency: AChE activity; outcome: AChE activity; series mostly up to 115 µM; activity change, negative = inhibition: at the top concentration. The text has this: National Center for Advancing Translational Sciences [NCATS]
Division of Preclinical Innovation [DPI]
U.S. Environmental Protection Agency [EPA]
National Institutes of Environmental Health Sciences [NIEHS]
National Toxicology Program [NTP]
U.S. Food and Drug Administration [FDA]
Acetylcholinesterase (AChE) is the primary cholinesterase in the body that hydrolyzes a key neurotransmitter, acetylcholine. Inhibition of AChE activity can lead to neurotoxicity. Known inhibitors of AChE include organophosphorous pesticides (OP), chemical warfare agents, drugs, and various phytochemicals.
A homogenous cell-based assay using Amplitetrade mark Fluorimetric Acetylcholinesterase Assay Kit *Green Fluorescence* (AAT Bioquest, Sunnyvale, CA) was used to evaluate the chemicals in the Tox21 10K library that inhibit AChE activity. The assay uses Thiolite Green to quantify the thiocholine produced from the hydrolysis of acetylthiocholine by AChE from the SH-SY5Y cells. AChE can hydrolyze acetylthiocholine to create thiocholine. Thiolite Green is fluorescent when reacting with thiocholine. It has spectral properties similar to those of fluorescein. The fluorescence intensity of Thiolite Green is used to measure AChE activity. Its signal can be easily read by a fluorescence microplate reader at Ex/Em = 490/520 nm.
Tox21 Assay Protocol Summary:
For cell-based AChE assay, 2,000 SH-SY5Y cells in 4 uL/well were dispensed into black, clear-bottom 1536-well plates using a Multidrop Combi (Thermo Scientific) dispenser. The assay plates were incubated overnight at 37 C to allow cells to attach to the wells, followed by the transfer of 23 nL compound or DMSO (vehicle control) by a Pintool station (Wako Automation, CA). The plates were incubated for 30 min at 37 C and 5% CO2, followed by the addition of 4 uL of detection cocktail solution (ThioliteGreen, acetylthiocholine) into each well using Flying Reagent Dispenser (Beckman Coulter, CA) and then following 40 min incubation at room temperature. Fluorescent intensity (Ex/Em = 490/520 nm) was measured using an Envision plate reader (PerkinElmer, MA).
As to `CC(C)(C)c1ccc(O)c(C(C)(C)C)c1`, the Potency entry was “inactive”.

For the compound `Cc1ccc(N=Nc2c(O)c(C(=O)O)cc3ccccc23)c(S(=O)(=O)O)c1`, the “activity change, negative = inhibition” value was 3.04% [at 53.7 µM].

For `O=c1[nH]c(=O)c2ccccc2o1`, the “activity change, negative = inhibition” value was -1% [at 53.7 µM].

As for `CC1=CCC2CC1C2(C)C` (stereo not given), the Potency entry was “inactive”.

For the compound `CC(=O)c1ccccn1`, the Potency entry was “inactive”.

With `C=C(C)C1CC=C(C)CC1` (stereo not given), the Potency entry was “inactive”.

Regarding `OC[C@H]1O[C@@H]2O[C@H]3[C@H](O)[C@@H](O)[C@@H](O[C@H]4[C@H](O)[C@@H](O)[C@@H](O[C@H]5[C@H](O)[C@@H](O)[C@@H](O[C@H]6[C@H](O)[C@@H](O)[C@@H](O[C@H]7[C@H](O)[C@@H](O)[C@@H](O[C@H]1[C@H](O)[C@H]2O)O[C@@H]7CO)O[C@@H]6CO)O[C@@H]5CO)O[C@@H]4CO)O[C@@H]3CO`, the Potency entry was “inactive”.

Turning to `C=CC(=O)OCC(CO)(COCC(COC(=O)C=C)(COC(=O)C=C)COC(=O)C=C)COC(=O)C=C`, the “activity change, negative = inhibition” value was -12.7%.

Consider `O=C(O)CCNC(=O)c1ccc(N=Nc2ccc(O)c(C(=O)O)c2)cc1`, for which the “activity change, negative = inhibition” value was -0.575% [at 53.7 µM].

Consider `C=COCC(C)C`, for which the “activity change, negative = inhibition” value is 0.457%.

As to `CN1Cc2cc(C(=O)N3CCC(C4CCNCC4)CC3)ccc2N[C@@H](CC(=O)O)C1=O`, the “activity change, negative = inhibition” value is -11.7% [at 53.7 µM].

As to `Oc1c(I)cc(Cl)c2cccnc12`, the Potency result is “inactive”.

For the compound `CC(=O)c1ccc(OCC(=O)N2CCCCC2)cc1`, the “activity change, negative = inhibition” value was 1.84% [at 53.7 µM].

Regarding `CCOC(=O)CCCCCCCCC(=O)OCC`, the “activity change, negative = inhibition” value is 2.2%.

On to `C=C[Si](OC)(OC)OC`, for which the “activity change, negative = inhibition” value is 1.24%.

Turning to `CNC(=O)c1ccccc1`, the “activity change, negative = inhibition” value was 4.99%.

For `C=CCOCC(CO)(COCC=C)COCC=C`, the “activity change, negative = inhibition” value is 3.85% [at 53.7 µM].

As to `CC(C)(C)C(=O)C(=O)O`, the “activity change, negative = inhibition” value was -1.76%.

`CCNC(=O)/C=C/c1cccc(Br)c1`: the “activity change, negative = inhibition” value was 5.29% [at 53.7 µM].

With `O=C(O)Cc1cccc(-c2cc(CCCCCCc3ccc(O[C@H]4O[C@H](CO)[C@@H](O)[C@H](O)[C@@H]4O)c(-c4cccc(CC(=O)O)c4)c3)ccc2O[C@H]2O[C@H](CO)[C@@H](O)[C@H](O)[C@@H]2O)c1`, the activity change, negative = inhibition is 5.75% [at 0.439 µM].

As for `O=C(OCCOCCO)c1ccccc1Nc1cccc(C(F)(F)F)c1`, the “activity change, negative = inhibition” value was 0.231% [at 53.7 µM].

Take `O=c1cccc[nH]1`: the “activity change, negative = inhibition” value was 0.262%.

`C[C@H](N)[C@H](O)c1cccc(O)c1`: the “activity change, negative = inhibition” value was 3.31% [at 53.7 µM].

On to `O=C(Oc1ccccc1)c1ccccc1`, for which the Potency entry was “inactive”.

For `O=S1(=O)CC=CC1`, the Potency entry is “inactive”.

Turning to `COc1cc(C(=S)N2CCOCC2)ccc1O`, the “activity change, negative = inhibition” value was 8.14% [at 53.7 µM].

In the case of `CCCCCCN`, the “activity change, negative = inhibition” value is 4.8%.

For the compound `CCCOC(=O)C(C)O` (stereo not given), the “activity change, negative = inhibition” value is 4.71%.

In the case of `O=c1oc2c(O)c(O)cc3c(=O)oc4c(O)c(O)cc1c4c23`, the activity change, negative = inhibition is 4.39% [at 23.8 µM].

Regarding `C[n+]1ccn(CCO)c1`, the Potency result was “inactive”.

`Cc1ccc(S(=O)(=O)NC(=O)NC2CCCCC2)cc1`: the “activity change, negative = inhibition” value is 2.12% [at 53.7 µM].

For the compound `CCOCC(O)COc1ccc(NC(=O)CC[S+](C)C)cc1` (stereo not given), the “activity change, negative = inhibition” value is -14.8% [at 53.7 µM].

On to `CC1=NN(c2cc(S(=O)(=O)O)ccc2Cl)C(=O)C1N=Nc1ccccc1` (stereo not given), for which the “activity change, negative = inhibition” value was -0.453%.

For the compound `O=C1c2ccccc2C(=O)N1CCc1noc(-c2ccc(CN3CCCCCC3)s2)n1`, the Potency is 3.26 µM (active).

`CCC(C(=O)NC(N)=O)c1ccccc1` (stereo not given): the “activity change, negative = inhibition” value is 0.407%.

As for `Cc1ccccc1Br`, the “activity change, negative = inhibition” value is 0.122%.

Regarding `CCCC/C=C\CCCCCCCCCC=O`, the “activity change, negative = inhibition” value is -1.9%.

Take `CC12CCC(CC1=O)C2(C)C` (stereo not given): the “activity change, negative = inhibition” value was 4.33%.

In the case of `Cc1cccc(Nc2cc(Cl)nc(SCC(=O)O)n2)c1C`, the Potency entry is “inactive”.

In the case of `Cc1cc(NC(=O)C(=O)O)cc(C)c1Oc1ccc(O)c2c1CCC2`, the “activity change, negative = inhibition” value is -0.881%.
